Laboratory results reported in the supplement of paper PMC6555819.

System: RARa homodimer (NR concentration 270 nM)
Assay: PBM binding z-score (relative to random genomic background probes); higher = stronger binding; sequences stand for … in GC…GCGATTGACAGCGTAGAATGAAGG
How it was run: (§1)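 Ligand-free nuclear receptor dimers were applied to custom Agilent 4×180K protein-binding microarrays whose double-stranded probes carried direct-repeat seeds, single-nucleotide variants, half-site ablations and random human genomic background sequences in 34-nt variable regions. Incubation lasted 1 h. Binding z-scores were computed against the random background probes from regression-normalized fluorescence.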

Going from ATATGTAGGTTAAGGGTCATTCATGTTGGTTCGC to TTACTAAGGTGAGCTGAGGTCGTTGATCCAACTC, the PBM binding z-score falls from 2.15 to -0.407.

Going from CAAACTAGGTCAAGGTCAAAGCCGGTTTGTGCCA to CCTACTGGTCCAAAAAGGTCATTGATGCCGATAA, the PBM binding z-score rises from 0.855 to 2.48.

First: TCATATACGTAAAAGGTGAAAGTCGGTGTGGTAA
Second: ACTAGCAGGCCAAGTTTGGGTTACTCAAACAAAG
The PBM binding z-score of the first is higher: 1.88 for the first, -0.953 for the second.

First: ATCTCTGGGTAAAGTTCAGTGAAAGATCGATAGA
Second: CCTGCTAGGTCAATTGTCAGCTAAAGCAGCTCGC
The PBM binding z-score of the first is higher: 1.47 for the first, -0.799 for the second.

Compared with ACTATTAGTTGACTTAGGGCAACCTATACGACGC, CGAACTAGGTCTTCCAGGACAGTGAATACATTGA is lower in PBM binding z-score: 0.697 for the first, -0.331 for the second.

Compared with CCTTGCGGGTCACTCCAGGTTATAGCATCGGAGT, CCGAGTAGGCTATGGGGCATTCAGGCAACGGTGA is lower in PBM binding z-score: 0.115 for the first, -0.463 for the second.

Compared with CAGCCTAGGTCAGGGCCAGAATAGGAGGAACGTT, AGTAAAAGTTCATCTAGGTAACGTAAGATATGCT is higher in PBM binding z-score: -0.25 for the first, 1.46 for the second.

Compared with CATAAAGGGTCAGCTAGGCCAGAGTAGGGACGGC, CGAACTAGGTCAAGGACACTGAATCTCCGCACGC is lower in PBM binding z-score: 0.796 for the first, 0.291 for the second.

First: GTACCAAGGTGAATAGGTCGTTTATGAGTAGGCG
Second: AGTCAAAGTTCAGGACGAGGTAACGCAAAGCACG
The PBM binding z-score of the first is lower: 0.555 for the first, 0.826 for the second.

System: RARb:RXRa (NR concentration 270 nM, RXRa partner concentration 90 nM)
Assay: as above
How it was run: as §1

Going from AGTATGAGGTTATTAAGATCAGGGAATTGCGGTC to TCTTGTAGATCAACAGGAGGTTTAGAAAGATCGA, the PBM binding z-score falls from 1.4 to -0.271.

First: TCGAGTAGGTTAGTCGGGTCATTCAGCCAACATA
Second: CCTCGGAGGAAAACAGGAGGTCAGAGCTGCCAGA
The PBM binding z-score of the first is higher: 1.79 for the first, 1.53 for the second.

First: CCTACTGGGCCATAGGTCATTGATTCCAATGCTC
Second: CCTAGTTGGACAGGAGGTCACACACCGGATATGA
The PBM binding z-score of the first is lower: 2.34 for the first, 3.23 for the second.

First: CATAGTTGGTCAGGAGGTCACACACCGGATATGA
Second: CCTTACGGGTCACGAGGTAATAGCACGACGAGCG
The PBM binding z-score of the first is lower: 3.73 for the first, 4.46 for the second.

Compared with TGGAGTAGGTTACCAATGGGGCATTCAGCTTTCT, GCGACTGGGGCAAAGCAGTTTACCATAAGGTTGG is lower in PBM binding z-score: 1.21 for the first, 0.776 for the second.

Going from CCTTACGGGTCACTGACAGGTTATAACATTTGGA to CTCGAAAGGGCGGTTGAGGTGAGTATACGGATAA, the PBM binding z-score falls from 3.9 to 1.08.

First: CTCGAAAGGTCGCTTGAGGTGAGTATACGGATAA
Second: CCTACTGGGCCAAAAAGGTCGTTGATGCCGATAA
The PBM binding z-score of the first is higher: 3.61 for the first, 1.48 for the second.

First: CCGACAGGGGCAAGGTTACCATAACGCACAGCCA
Second: CCTAGTTGGTCAGGAGGTCACCCACCGGATATGA
The PBM binding z-score of the first is lower: 2.1 for the first, 3.61 for the second.

Compared with GCATATAGGTAATACAAGGTGTAAGTCCGATTGT, AACTCTAGGTAACAAGTTCAGTGAAAGAGAGGAC is higher in PBM binding z-score: -0.269 for the first, 1.4 for the second.

Going from CCTGCTAGGCCATGGTCAGCTAATCTACAGTATG to AGTCAAAGTTAATCTAGGTAACGTAAGATATGCT, the PBM binding z-score falls from 0.929 to 0.39.

Going from CATACAGGGTCAGCTAGGTCAGAGTAGGGACGGC to CCTAGCAGGCCAATCTGGGTCAGTCAAGGCTTGA, the PBM binding z-score falls from 4.44 to 1.28.

Compared with ATATGTAGGTTAAGGGTCATTCATGTTGGTTCGC, TTACTAAGGTGAGCTGAGGTCGTTGATCCAACTC is lower in PBM binding z-score: 3.6 for the first, 2.07 for the second.

Going from CAAACTAGGTCAAGGTCAAAGCCGGTTTGTGCCA to CCTACTGGTCCAAAAAGGTCATTGATGCCGATAA, the PBM binding z-score falls from 5.2 to 3.94.

Compared with TCATATACGTAAAAGGTGAAAGTCGGTGTGGTAA, ACTAGCAGGCCAAGTTTGGGTTACTCAAACAAAG is lower in PBM binding z-score: 1.9 for the first, 0.389 for the second.

Going from ATCTCTGGGTAAAGTTCAGTGAAAGATCGATAGA to CCTGCTAGGTCAATTGTCAGCTAAAGCAGCTCGC, the PBM binding z-score rises from 2.73 to 3.53.

First: ACTATTAGTTGACTTAGGGCAACCTATACGACGC
Second: CGAACTAGGTCTTCCAGGACAGTGAATACATTGA
The PBM binding z-score of the first is higher: 0.924 for the first, 0.384 for the second.

First: CCTTGCGGGTCACTCCAGGTTATAGCATCGGAGT
Second: CCGAGTAGGCTATGGGGCATTCAGGCAACGGTGA
The PBM binding z-score of the first is higher: 3.11 for the first, -0.102 for the second.

Going from CAGCCTAGGTCAGGGCCAGAATAGGAGGAACGTT to AGTAAAAGTTCATCTAGGTAACGTAAGATATGCT, the PBM binding z-score rises from 3.49 to 4.72.

First: CATAAAGGGTCAGCTAGGCCAGAGTAGGGACGGC
Second: CGAACTAGGTCAAGGACACTGAATCTCCGCACGC
The PBM binding z-score of the first is higher: 4.9 for the first, 4.04 for the second.

Going from GTACCAAGGTGAATAGGTCGTTTATGAGTAGGCG to AGTCAAAGTTCAGGACGAGGTAACGCAAAGCACG, the PBM binding z-score rises from 2.01 to 4.33.

System: RARb homodimer (NR concentration 270 nM)
Assay: as above
How it was run: as §1

First: AGTATGAGGTTATTAAGATCAGGGAATTGCGGTC
Second: TCTTGTAGATCAACAGGAGGTTTAGAAAGATCGA
The PBM binding z-score of the first is higher: 1.18 for the first, -0.821 for the second.

Compared with TCGAGTAGGTTAGTCGGGTCATTCAGCCAACATA, CCTCGGAGGAAAACAGGAGGTCAGAGCTGCCAGA is higher in PBM binding z-score: 2.2 for the first, 2.81 for the second.

First: CCTACTGGGCCATAGGTCATTGATTCCAATGCTC
Second: CCTAGTTGGACAGGAGGTCACACACCGGATATGA
The PBM binding z-score of the first is lower: 2.63 for the first, 3.81 for the second.

First: CATAGTTGGTCAGGAGGTCACACACCGGATATGA
Second: CCTTACGGGTCACGAGGTAATAGCACGACGAGCG
The PBM binding z-score of the first is higher: 4.18 for the first, 3.32 for the second.

Compared with TGGAGTAGGTTACCAATGGGGCATTCAGCTTTCT, GCGACTGGGGCAAAGCAGTTTACCATAAGGTTGG is lower in PBM binding z-score: 1.16 for the first, 0.187 for the second.

First: CCTTACGGGTCACTGACAGGTTATAACATTTGGA
Second: CTCGAAAGGGCGGTTGAGGTGAGTATACGGATAA
The PBM binding z-score of the first is higher: 3.33 for the first, 0.872 for the second.

Compared with CTCGAAAGGTCGCTTGAGGTGAGTATACGGATAA, CCTACTGGGCCAAAAAGGTCGTTGATGCCGATAA is lower in PBM binding z-score: 2.86 for the first, 1.92 for the second.

Going from CCGACAGGGGCAAGGTTACCATAACGCACAGCCA to CCTAGTTGGTCAGGAGGTCACCCACCGGATATGA, the PBM binding z-score rises from 1.43 to 4.11.

First: GCATATAGGTAATACAAGGTGTAAGTCCGATTGT
Second: AACTCTAGGTAACAAGTTCAGTGAAAGAGAGGAC
The PBM binding z-score of the first is lower: -0.384 for the first, 1.66 for the second.

First: CCTGCTAGGCCATGGTCAGCTAATCTACAGTATG
Second: AGTCAAAGTTAATCTAGGTAACGTAAGATATGCT
The PBM binding z-score of the first is higher: 0.329 for the first, -0.203 for the second.

Compared with CATACAGGGTCAGCTAGGTCAGAGTAGGGACGGC, CCTAGCAGGCCAATCTGGGTCAGTCAAGGCTTGA is lower in PBM binding z-score: 4.28 for the first, 1.82 for the second.

Going from ATATGTAGGTTAAGGGTCATTCATGTTGGTTCGC to TTACTAAGGTGAGCTGAGGTCGTTGATCCAACTC, the PBM binding z-score falls from 4.2 to 1.96.

Compared with CAAACTAGGTCAAGGTCAAAGCCGGTTTGTGCCA, CCTACTGGTCCAAAAAGGTCATTGATGCCGATAA is lower in PBM binding z-score: 5.03 for the first, 4.58 for the second.

Compared with TCATATACGTAAAAGGTGAAAGTCGGTGTGGTAA, ACTAGCAGGCCAAGTTTGGGTTACTCAAACAAAG is lower in PBM binding z-score: 1.94 for the first, 0.5 for the second.

First: ATCTCTGGGTAAAGTTCAGTGAAAGATCGATAGA
Second: CCTGCTAGGTCAATTGTCAGCTAAAGCAGCTCGC
The PBM binding z-score of the first is higher: 2.68 for the first, 2.38 for the second.

Going from ACTATTAGTTGACTTAGGGCAACCTATACGACGC to CGAACTAGGTCTTCCAGGACAGTGAATACATTGA, the PBM binding z-score falls from 0.929 to 0.194.

Compared with CCTTGCGGGTCACTCCAGGTTATAGCATCGGAGT, CCGAGTAGGCTATGGGGCATTCAGGCAACGGTGA is lower in PBM binding z-score: 2.74 for the first, -0.154 for the second.

First: CAGCCTAGGTCAGGGCCAGAATAGGAGGAACGTT
Second: AGTAAAAGTTCATCTAGGTAACGTAAGATATGCT
The PBM binding z-score of the first is lower: 2.24 for the first, 3.63 for the second.

Compared with CATAAAGGGTCAGCTAGGCCAGAGTAGGGACGGC, CGAACTAGGTCAAGGACACTGAATCTCCGCACGC is lower in PBM binding z-score: 4.09 for the first, 3.08 for the second.

Compared with GTACCAAGGTGAATAGGTCGTTTATGAGTAGGCG, AGTCAAAGTTCAGGACGAGGTAACGCAAAGCACG is higher in PBM binding z-score: 1.75 for the first, 3.22 for the second.
